# Laboratory results reported in article PMC8384837, “Expanding the binding specificity for RNA recognition by a PUF domain”.
# Assays:
# Experiment in all cases: yeast three-hybrid, YBZ-1, SC-Leu-His + 0.5 mM 3-AT, 4 days
# Settings in all cases: tags: N-Gal4 AD-HA kept; label: inside an RPR1-promoter hybrid RNA with tandem MS2 sites; ssRNA
# [1] = target: PUM1 PUF domain R1-KLR (Homo sapiens, UniProt Q14671 828-1176, S863K;R864L;Q867R)
# Outline: (§1)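 Pumilio-1 PUF domain libraries, randomized at the three base-contacting residues of each repeat, were co-expressed with matching RNA elements from a centromeric plasmid in strain YBZ-1, which carries a LexA–MS2 coat fusion and a HIS3 reporter. Transformants grew for four days on SC-Leu (input) or on SC-Leu-His + 0.5 mM 3-AT (selection), and the repeat regions were PCR-amplified and Illumina-sequenced. The interaction score is the log change in variant frequency from input to selection. That logarithm is base 2, with a pseudocount of 1 where a variant was absent.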
# [2] = target: PUM1 PUF domain R1-KRY (Homo sapiens, UniProt Q14671 828-1176, S863K;Q867Y)
# Outline: as §1
# [3] = target: PUM1 PUF domain R1-RYQ (Homo sapiens, UniProt Q14671 828-1176, S863R;R864Y)
# Outline: as §1
# [4] = target: PUM1 PUF domain R2-LWQ (Homo sapiens, UniProt Q14671 828-1176, N899L;Y900W)
# Outline: as §1
# [5] = target: T1, PUM1 PUF domain R6-WWG (Homo sapiens, UniProt Q14671 828-1176, N1043W;Y1044W;Q1047G)
# T1 sequence: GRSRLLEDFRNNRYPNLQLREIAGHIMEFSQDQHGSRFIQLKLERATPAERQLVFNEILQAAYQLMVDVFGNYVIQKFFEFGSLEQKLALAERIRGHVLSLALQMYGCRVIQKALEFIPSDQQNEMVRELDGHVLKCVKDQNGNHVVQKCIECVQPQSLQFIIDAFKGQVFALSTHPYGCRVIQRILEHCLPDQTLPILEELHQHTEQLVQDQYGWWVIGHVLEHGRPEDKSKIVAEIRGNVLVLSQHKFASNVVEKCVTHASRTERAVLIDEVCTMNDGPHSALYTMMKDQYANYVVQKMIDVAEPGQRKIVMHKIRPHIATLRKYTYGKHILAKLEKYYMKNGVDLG
# Outline: as §1
# [6] = target: PUM1 PUF domain R3-TRH (Homo sapiens, UniProt Q14671 828-1176, C935T;Q939H)
# Outline: as §1
# [7] = target: PUM1 PUF domain R4-NPA (Homo sapiens, UniProt Q14671 828-1176, H972P;Q975A)
# Outline: as §1
# [8] = target: PUM1 PUF domain R8-HWI (Homo sapiens, UniProt Q14671 828-1176, N1122H;Y1123W;Q1126I)
# Outline: as §1
# [9] = target: PUM1 PUF domain R3-EHG (Homo sapiens, UniProt Q14671 828-1176, C935E;R936H;Q939G)
# Outline: as §1
# [10] = target: PUM1 PUF domain R4-DWG (Homo sapiens, UniProt Q14671 828-1176, N971D;H972W;Q975G)
# Outline: as §1
# [11] = target: PUM1 PUF domain R3-FSK (Homo sapiens, UniProt Q14671 828-1176, C935F;R936S;Q939K)
# Outline: as §1
# [12] = target: PUM1 PUF domain R3-YYS (Homo sapiens, UniProt Q14671 828-1176, C935Y;R936Y;Q939S)
# Outline: as §1
# PUM1 PUF domain R4-NPA, sequence (Q14671 828-1176 H972P/Q975A): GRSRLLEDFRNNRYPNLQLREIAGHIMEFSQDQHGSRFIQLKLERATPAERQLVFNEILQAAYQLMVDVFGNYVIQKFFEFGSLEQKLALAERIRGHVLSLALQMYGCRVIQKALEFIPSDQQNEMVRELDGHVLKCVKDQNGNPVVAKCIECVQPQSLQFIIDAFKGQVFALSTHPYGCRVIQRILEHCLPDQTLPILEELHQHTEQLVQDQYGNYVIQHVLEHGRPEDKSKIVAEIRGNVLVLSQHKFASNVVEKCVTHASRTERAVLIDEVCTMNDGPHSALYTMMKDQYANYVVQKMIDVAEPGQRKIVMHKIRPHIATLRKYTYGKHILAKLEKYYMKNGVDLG
sequence,measurement,setting,value
GGCUAGAACUAGUGGAUCCCCCGGCGCCCGGCGGCUCGAGCCCGGGUAAGUGUAAAUUGUCUGCAUGCCGCCGGGCGCCAUGCCUGCAGGUCGACUCUAGAAAACAUG,binding signal,[1],4.29 log2 enrichment (interaction score)
same,binding signal,[2],3.65 log2 enrichment (interaction score)
same,binding signal,[3],4.14 log2 enrichment (interaction score)
GGCUAGAACUAGUGGAUCCCCCGGCGCCCGGCGGCUCGAGCCCGGGUAAGUGUAAAAAGUCUGCAUGCCGCCGGGCGCCAUGCCUGCAGGUCGACUCUAGAAAACAUG,binding signal,[4],8.53 log2 enrichment (interaction score)
GGCUAGAACUAGUGGAUCCCCCGGCGCCCGGCGGCUCGAGCCCGGGUAAGUGUAAAUAGUCUGCAUGCCGCCGGGCGCCAUGCCUGCAGGUCGACUCUAGAAAACAUG,binding signal,[5],4.79 log2 enrichment (interaction score)
same,binding signal,[6],4.48 log2 enrichment (interaction score)
same,binding signal,[7],1.59 log2 enrichment (interaction score)
same,binding signal,[8],3.85 log2 enrichment (interaction score)
same,binding signal,[4],1.66 log2 enrichment (interaction score)
same,binding signal,[9],2.53 log2 enrichment (interaction score)
same,binding signal,[3],2.21 log2 enrichment (interaction score)
same,binding signal,[10],5.39 log2 enrichment (interaction score)
GGCUAGAACUAGUGGAUCCCCCGGCGCCCGGCGGCUCGAGCCCGGGUAAGUGUAAGUAGUCUGCAUGCCGCCGGGCGCCAUGCCUGCAGGUCGACUCUAGAAAACAUG,binding signal,[11],4.08 log2 enrichment (interaction score)
same,binding signal,[9],4.29 log2 enrichment (interaction score)
same,binding signal,[12],6.91 log2 enrichment (interaction score)
